In PubChem BioAssay (NCI):
The panel holds about 79,000 compounds, 15% with a hit somewhere; the sample as a whole holds those more often. Unmarked numbers belong to inactive results. No stated cut-off is given here; in the data, active means growth inhibition above about 70%; inactive means the rest.

Assay: NCI Yeast Anticancer Drug Screen. Data for the mlh1 rad18 strain (AID 175)
Settings: S. cerevisiae mlh1 rad18 strain growth inhibition; at 50.0 µM; active compounds read high
Procedure, shortened: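 Cells of a genetically altered yeast strain, deficient in DNA damage repair, were treated with compound. Their growth was then compared with that of vehicle-treated cultures to give inhibition.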
Molecule COc1ccc2c(c1)Sc1c(Cl)c3c(c(Cl)c1=N2)Sc1cc(OC)ccc1N=3 has a growth inhibition of 13.9%.
With COc1nc(NC2OC(COC(C)=O)C(OC(C)=O)C(OC(C)=O)C2OC(C)=O)c(C(=O)CCl)c(=O)[nH]1 (stereo not given) the growth inhibition was 13.7%.
Molecule O=C(O)C(Cc1ccc2c(c1)CCC2)(Cc1ccc2c(c1)CCC2)C(=O)O has a growth inhibition of 12.1%.
Work on Clc1cccc(Cl)c1C1SCc2nc3ncccc3n21 (stereo not given) yielded a growth inhibition of 0.4%.
COc1cccc(C2N(Cc3ccccc3OC)CCCN2Cc2ccccc2OC)c1 showed a growth inhibition of 8%.
For O=C(O)CC1CC2CC(=O)C1C2 (stereo not given), the growth inhibition was 12.2%.
Molecule CSCCCCCSC has a growth inhibition of 0.55%.
CCOC(=O)C1=C(C)NC(=O)NC1c1ccc(N(C)C)cc1 (stereo not given) gave a growth inhibition of 29.1%.
In the case of CCc1cccc(CC)c1N=Cc1ccccc1O, the growth inhibition is reported as 19%.
For NC(=O)c1cc(Cl)ccc1O, the growth inhibition was 11.6%.
Work on c1ccc(CCc2cccnc2)nc1 yielded a growth inhibition of -1.7%.
Nc1c2cc3c(cc2c[n+]2ccc4ccccc4c12)OCO3 gave a growth inhibition of 54.5%.
In the case of O=C1CCCC/C1=C1/SC(=Nc2ccccc2)C(=Nc2ccccc2)N1c1ccccc1, the growth inhibition is reported as 8.6%.
Molecule CCCOc1ccc(OCC(=O)c2ccccc2)cc1 has a growth inhibition of 8%.
In the case of CCCCOC(=O)NC(=O)c1cc2cc(I)cc(I)c2oc1=O, the growth inhibition is reported as 17.6%.
For N#CCCCCBr, the growth inhibition was 7.5%.
For O=C1OC(=O)c2c1ccc1ccccc21, the growth inhibition was 14.8%.
In the case of CCOC(=O)C[n+]1ccc(C(=O)OCC)cc1, the growth inhibition is reported as 3.5%.
Molecule C=C1OC(=O)C(N)=C1C(C)=O has a growth inhibition of 12.4%.
For CN(/N=C(\C(=O)O)c1ccccc1)C1=NCCN1, the growth inhibition was 9.3%.
NNC(=O)CC(=O)Nc1ccccc1F showed a growth inhibition of -2.85%.
CC(C)c1ccc(/C=C/C(=O)c2ccc([N+](=O)[O-])cc2)cc1 showed a growth inhibition of 3.15%.
With O=C(O)c1cccc(CO)c1O the growth inhibition was 4.4%.
Work on COC(=O)C(C)(Cc1ccc2c(c1)nnn2C(C)=O)NC(C)=O (stereo not given) yielded a growth inhibition of -51.9%.
Work on CC[C@@]12CCC(=S)N(CCSc3ccccc3)[C@@H]1c1c(n(S(=O)(=O)c3ccc(OC)cc3)c3ccccc13)CC2 yielded a growth inhibition of -5.3%.
In the case of CC(=O)OCC1OC(n2ncnc2CI)C(OC(C)=O)C(OC(C)=O)C1OC(C)=O (stereo not given), the growth inhibition is reported as 21.5%.
For Cc1c(O)cc(O)c(C=O)c1C, the growth inhibition was 3.1%.
Cc1cccc(C)c1NC(=O)/C(=N/NC(N)=S)C(C)C(=O)c1ccc(Cl)cc1 (stereo not given) showed a growth inhibition of 22.3%.
With O=C1C=C/C(=N/c2ccc(O)o2)c2ccccc21 the growth inhibition was 60%.
Work on Clc1ccccc1N=NNc1ccccc1Cl yielded a growth inhibition of 6.75%.
NC1(c2ccccc2)CON=C(c2ccccc2)C1 (stereo not given) gave a growth inhibition of 16.9%.
Molecule CC(=S)NNC(=O)c1ccncc1 has a growth inhibition of -14.9%.
COc1ccc(OC)c(C(N)=O)c1 gave a growth inhibition of -2.5%.
Clc1ccc(N=Cc2ccccc2)cn1 gave a growth inhibition of 47.4%.
Molecule O=C1Cc2c([nH]c3c(Cl)cccc23)-c2ccccc2N1 has a growth inhibition of -23.4%.
For N#CC(CC(=O)c1ccccc1)c1ccccc1Cl (stereo not given), the growth inhibition was 22%.
For CCOC(=O)N1Cc2cc3ccc(OC)cc3nc2C1, the growth inhibition was 3.9%.
Work on Cc1ccc2ccccc2c1C(=O)c1ccccc1Cc1cccc2ccccc12 yielded a growth inhibition of -1.05%.
In the case of Cn1c(=O)c2c(nc(NCCO)n2Cc2ccccc2)n(C)c1=O, the growth inhibition is reported as 31.2%.
In the case of Cc1cc(S(=O)(=O)Nc2nnc3c4ccccc4cnn23)c(S)cc1Cl, the growth inhibition is reported as -31.6%.
